# Test results reported in PubChem BioAssay AID720706 (Broad Institute, 2013).
# “And” between values parts separate entries of the source, which are not always exact repeats. Equal entries are not always repeated. Screen size: about 350,000 compounds; about 5,500 (1.6%) were called active. This is one part of a sample in which actives are shown more often than they occur.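 How the source made its calls: active means significant combined selectivity score with lowered wild-type GFP, culture density cut under 30%, mutant RFP and density less affected; inactive means any of these conditions unmet.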
# Experiment: GFP drop in mixed WT/humanized-ribosome E. coli culture – GFP/RFP fluorescence, OD600, single point, bacterial rRNA inhibitor project, primary screen (AID 720706)
# Conditions: E. coli WT GFP vs humanized-ribosome RFP mutants, 24 h; GFP signal change (wild-type ribosome): stronger effect = lower value, DMSO median 0, no signal -100; OD600 change: measured here: OD600 growth, DMSO median 0, no signal -100; RFP signal change: measured here: RFP humanized mutant strains, DMSO median 0, no signal -100, concentration not given here
Structure (SMILES),GFP signal change (wild-type ribosome),OD600 change,RFP signal change
C[C@H](CO)N1C[C@H](C)[C@H](CN(C)C(=O)Nc2cccc3ccccc23)OCCCC[C@H](C)Oc2ccc(NC(=O)Nc3ccc4c(c3)OCO4)cc2C1=O,2.1% (inactive),5.33%,-1.79%
Clc1ccc(C[n+]2cc(-c3ccc(Cl)cc3)n3c2CCC3)cc1,-41.8% (inactive),-50.2%,-12.3%
Cc1ccc(S(=O)(=O)NC(C)C(=O)NCc2ccc(Cl)cc2)cc1 (stereo unspecified),-22.7% (active),-10.8%,-4.03%
OC[C@@H]1CN(Cc2cccs2)C[C@H](n2cnc3c(NC4CCCC4)ncnc32)O1,-2.42% (inactive),-4.54%,4.82%
CCCNC(=O)Nc1ccc2c(c1)C(=O)N(C)C[C@H](OC)[C@H](C)CN(Cc1ccncc1)[C@H](C)CO2,1.74% (inactive),6.36%,-1.58%
C[C@H](NC(=O)C[C@@H]1C[C@@H]2c3cc(NS(=O)(=O)c4ccc(F)cc4)ccc3O[C@@H]2[C@@H](CO)O1)c1ccccc1,-27.2% (active),-16.8%,2.38%
CN(C)C(=O)c1cccc(-c2ccc(C3[C@H]4CNC[C@@H]3N4C(=O)Nc3ccccc3F)cc2)c1 (stereo partly specified),0.866% (inactive) and 2.44% (inactive),-5.13% and 4.05%,-2.14% and 0.208%
CCN(CC)CCN(C(=O)c1cc(Cl)sc1Cl)c1nc2cc3c(cc2s1)OCO3,4.27% (inactive),-1.1%,-0.673%
CCCN(C)C[C@@H]1OCCCC[C@@H](C)Oc2ccc(NC(=O)CCCN(C)C)cc2C(=O)N([C@H](C)CO)C[C@@H]1C,-2.58% (inactive),6.85%,-0.525%
COc1ccc(S(=O)(=O)N[C@H]2CC[C@H](CCn3cc(C(C)C)nn3)O[C@@H]2CO)cc1,3.72% (inactive),10.4%,1.37%
O=C(Nc1ccc(F)cc1)N1CC(=O)N2[C@H](CO)[C@H](c3ccc(C#Cc4ccccc4)cc3)[C@H]2C1,-32.4% (inactive),-57.1%,29%
COc1ccccc1C#Cc1ccc2c(c1)O[C@H](CN(C)Cc1cccnc1)[C@@H](C)CN([C@H](C)CO)S2(=O)=O,-5.86% (inactive),-7.99%,4.04%
CC(=O)NC(c1ccccc1)c1nc(-c2cccc(C(C)C)c2)cs1 (stereo unspecified),2.35% (inactive),-27.5%,4.32%
COCC#Cc1ccc([C@H]2[C@H](CO)N3CCCCN(Cc4ccncc4)C[C@@H]23)cc1,-2.93% (inactive),-2.59%,-5.64%
COc1ccc(S(=O)(=O)Nc2ccc3c(c2)CC(=O)N([C@@H](C)CO)C[C@@H](C)[C@@H](CN(C)Cc2ccc(C(=O)Nc4ccccc4N)cc2)O3)cc1,-5.01% (inactive),-12%,2.02%
O=C(NCCc1ccccc1)c1cccc(NC(=O)c2ccccc2)c1,-23.9% (active),-10%,0.86%
CNC(=O)C[C@H]1CC[C@H]2[C@H](COc3ccc(NC(=O)Nc4ccc(F)cc4)cc3C(=O)N2C)O1,1.92% (inactive),1.94%,-3.24%
Cc1cccc(NS(=O)(=O)c2ccc(-c3cnc(C4CC4)o3)cc2)c1,-8.12% (inactive),-53.1%,16.8%
Cc1cc(C)c(C#N)c(SCc2[nH]nc3c2C(c2ccccc2)C(C#N)=C(N)O3)n1 (stereo unspecified),-19.3% (active),-14.2%,7.29%
COc1ccc(NC(=O)N(C)C[C@@H]2OCCCC[C@@H](C)Oc3ccc(NS(=O)(=O)c4cn(C)cn4)cc3C(=O)N([C@@H](C)CO)C[C@H]2C)cc1,-1.24% (inactive),-4.49%,0.792%
CCC(C)N(C)C1CCN(C(=S)Nc2ccc(OC)cc2)CC1 (stereo unspecified),6.68% (inactive),-2.86%,-3.62%

Structure (SMILES),GFP signal change (wild-type ribosome),OD600 change,RFP signal change
O=c1[nH]c(CSc2ccccc2)nc2c1oc1ccccc12,4.21% (inactive),3%,-8.61%
Cc1cc(C)n2nc(C(=O)N3CCN(Cc4ccc5c(c4)OCO5)CC3)nc2n1,6.71% (inactive),4.13%,-0.674%
COc1cc(F)c(C2=CC(=O)CC(C)(C)C2)cc1F,-21.1% (active),-16.7%,2.19%
Cc1cc(C)c2c(-c3ccc(F)cc3)c(C#N)c(=O)n(C)c2n1,2.75% (inactive),5.62%,-1.52%
NC(=O)c1ccc(CN2CCC(Cc3ccccc3)CC2)cc1,20.9% (inactive),10.4%,1.24%
COc1ccc(CCNc2cc(N3CCN(C(=O)c4ccccc4OC)CC3)ccc2[N+](=O)[O-])cc1OC,2.05% (inactive),-0.295%,6.64%
COc1ccc(CN(C)C[C@H]2Oc3ccc(NS(=O)(=O)c4ccc(Cl)cc4)cc3CC(=O)N([C@@H](C)CO)C[C@H]2C)cc1,-45.9% (active),-36.8%,-1.42%
O=C(CCc1ccccc1F)N1CCN(c2ccccc2)CC1,-5.11% (inactive),-5.09%,-0.63%
COc1ccc(CCNC(=O)COC(=O)/C=C/c2cccs2)cc1OC,-13.7% (inactive),-0.226%,6.24%
CC(C)(C)NC(=O)NC(=O)COC(=O)Cc1c(F)cccc1Cl,-13.1% (inactive),-4.75%,3.43%
COC(=O)c1cc(C)sc1NC(=O)CC1Nc2ccccc2NC1=O (stereo unspecified),-18.4% (active),-7.76%,12.5%
CCc1cccc(NC(=O)CCNS(=O)(=O)c2cccc3nonc23)c1,-13.3% (inactive),-12.7%,18.6%
O=c1oc2ccccc2c(NC2CCCCC2)c1NS(=O)(=O)c1ccc(Cl)cc1,11.9% (inactive),7.09%,-0.375%
Cc1[nH]c2ccc(C(=O)N3CCN(C)CC3)cc2c1C,6.6% (inactive),11%,3.29%
CCC(=O)Nc1ccc2c(c1)OC[C@@H](C)N(CC1CC1)C[C@H](C)[C@H](OC)CN(C)C2=O,1.22% (inactive),-0.6%,-0.045%
C[C@@H]1CC=CC[C@@H](c2ccccc2)NC(=O)[C@@H](Cc2ccccc2)N(C)C(=O)c2ccccc2O1 (mixture of isomers),-3.7% (inactive),-8.18%,-0.954%
Cc1cc(C)c(C#N)c(Nc2cccc(Br)c2)n1,11.7% (inactive),6.25%,3.63%
C/C=C/c1ccc([C@H]2[C@@H](CO)N(C(=O)Cc3ccncc3)[C@@H]2CNC(C)=O)cc1,1.54% (inactive),6.92%,-0.347%
C[C@@H]1CN([C@H](C)CO)C(=O)c2cc(NS(=O)(=O)c3ccc(F)cc3)ccc2O[C@@H]1CN(C)S(C)(=O)=O,3.23% (inactive),5.12%,-0.699%
O=C(NCCc1c[nH]c2ccccc12)C1CCN(Cc2ccc(Br)cc2)CC1,-52.8% (inactive),-78.6%,-12.4%
C[C@H](O)C#Cc1cnc2c(c1)C(=O)N([C@H](C)CO)C[C@H](C)[C@@H](CN(C)C(=O)Nc1ccc(F)cc1)O2,1.18% (inactive),9.67%,-3.38%
